An excerpt weighted towards active compounds, which were near 2.8% of everything screened.
HSP90 inh = HSP90 inhibitors, primary screen, cell lysate, luminescence | Rabbit reticulocyte lysate, luciferase refolding luminescence, 3 h | inhibition, % at 5.6 µM | 0.91% of 290,000 active;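 active = inhibition above the screen-wide mean plus 3 SD, computed separately per campaign, cut at about 16% in these data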;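 note: 0% = DMSO wells and 100% = 60 µM geldanamycin wells; inhibitors lower the luminescence because luciferase stays unfolded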
SENP8 block-1 = SENP8 protease inhibitors, primary screen, biochemical, luminescence. purified SENP8, Z-RLRGG-aminoluciferin cleavage. Sentrin-specific protease 8 (Homo sapiens), Q96LD8. 1.2% of 330,000 active. inhibition, % at 10 µM; in the data active = inhibition above about 50%
SENP7 inh = SENP7 protease inhibitors, primary screen, biochemical, luminescence, uHTS; recombinant SENP7, Z-RLRGG-aminoluciferin luminescence, 40 min; inhibition, % at 5 µM; AID 434973, 2010; 1.5% of 330,000 active; Sentrin-specific protease 7 (Homo sapiens), Q9BQF6;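 active = inhibition above about 50% at the single test dose, limit read from the data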;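 note: plate controls were DMSO with enzyme for no effect and no enzyme buffer wells for full effect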
SENP8 block-2 = human SENP8 protease inhibitors, primary screen, biochemical, fluorescence, Nedd8 protein substrate, uHTS. Sentrin-specific protease 8 (Homo sapiens), Q96LD8. recombinant SENP8. inhibition, % at 20 µM. 0.64% of 360,000 active; in the data active = inhibition mostly above about 40%, no sharp cut-off; inactive = mostly below about 27%
SENP6 block = SENP6 protease inhibitors, primary screen, biochemical, luminescence, uHTS; Sentrin-specific protease 6 (Homo sapiens), Q9GZR1; Recombinant SENP6 catalytic domain, aminoluciferin luminescence; inhibition, % at 10 µM; 1.8% of 330,000 active; AID 2599, 2010;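 active = inhibition above about 50% at the single tested dose, limit read from the data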;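 note: plate controls were DMSO wells with enzyme for no effect and DMSO wells lacking enzyme for full effect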
Target sequence (Q9GZR1 628-1112 limits assumed): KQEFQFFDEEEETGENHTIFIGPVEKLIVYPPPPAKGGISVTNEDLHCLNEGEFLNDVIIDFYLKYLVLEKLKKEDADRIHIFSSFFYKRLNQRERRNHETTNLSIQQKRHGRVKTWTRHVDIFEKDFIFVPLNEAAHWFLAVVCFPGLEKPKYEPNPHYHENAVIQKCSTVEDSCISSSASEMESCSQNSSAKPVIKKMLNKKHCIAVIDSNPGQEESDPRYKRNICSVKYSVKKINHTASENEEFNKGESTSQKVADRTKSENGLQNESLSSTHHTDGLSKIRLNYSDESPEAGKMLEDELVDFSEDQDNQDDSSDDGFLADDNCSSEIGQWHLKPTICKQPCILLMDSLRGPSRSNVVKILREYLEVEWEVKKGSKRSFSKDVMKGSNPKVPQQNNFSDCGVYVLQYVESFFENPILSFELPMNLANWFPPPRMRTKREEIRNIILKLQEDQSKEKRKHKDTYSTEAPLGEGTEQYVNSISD
HSP90 inh confirm = HSP90 inhibitors, confirmation, cell lysate, luminescence; shares compounds with HSP90 inh; rabbit reticulocyte lysate, luciferase refolding luminescence, 3 h; inhibition, % at 5.9 µM; 64% of 2,300 active; AID 1846, 2009; in the data active = inhibition above about 18%;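 note: 0% = vehicle wells and 100% = reference inhibitor wells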
FLuc counter = firefly luciferase inhibitors, HSP90 counter-screen, confirmation, artefact control for HSP90 inhibitor project, biochemical, luminescence, triplicate; shares compounds with HSP90 inh; purified native firefly luciferase; inhibition, % at 5.9 µM; 48% of 2,300 active;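 active = inhibition above the mean inhibition of all tested sample wells plus 3 SD, cut at about 10% in these data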;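 note: 0% = DMSO with luciferase and 100% = wells lacking luciferase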
* hit, by the source's call; i = inactive; / = no result given.

SMILES	HSP90 inh	SENP8 block-1	SENP7 inh	SENP8 block-2	SENP6 block	HSP90 inh confirm	FLuc counter
CCOC(=O)c1cnc(Nc2ccccc2)nc1C(F)(F)F	-6	-15	-4	8	-1	/	/
CCN(CC)c1ccc2cc(-c3nc4ccccc4[nH]3)c(=O)oc2c1	35*	51*	95*	-322	69*	68*	67*
CC1CCN(c2ccc(/C=N/n3nnnc3N)cc2[N+](=O)[O-])CC1	-2	-3	13	23	-3	/	/
COc1cccc(C(=O)Nc2cccc(C(C)=O)c2)c1	-4	11	35	-7	-8	/	/
CC(=O)CC(=O)Nc1nc(C)cc(C)n1	27*	5	0	5	4	-1	-3
Cc1cc(C(=O)COC(=O)c2ccccc2NCCO)c(C)n1CC1CCCO1 (stereo unspecified)	53*	36	5	-488	42	23*	-8
CCc1nnc(N/N=C/c2c(C)[nH]c3ccccc23)n1N	75*	-7	-6	19	6	-1	-3
CCOc1ncccc1C(=O)N(CC)CC(=O)NCc1ccc(F)cc1	2	-16	-7	4	-24	/	/
O=C(O)c1cc(-c2ccc(/C=C3\NC(=O)N(c4ccccc4)C3=O)o2)ccc1Cl	1	3	8	i	24	/	/
CC(=O)c1ccc(OCC(=O)NCCC2=CCCCC2)cc1	/	/	/	8	/	/	/
O=C(O)c1cccc(NS(=O)(=O)c2ccc3c(c2)C(=O)c2ccccc2C3=O)c1	22*	3	2	39	13	6	-4
Cc1ccc(OCC(=O)NC(=S)Nc2ccccn2)c(Br)c1	72*	46	-36	10	43	80*	79*
CN(C(=O)c1ccccc1Cl)C1CCCCC1	4	-7	-12	15	-2	/	/
CCCCCc1ccc(-c2ccc(=O)[nH]n2)cc1	0	-2	3	12	14	/	/
O=S1(=O)N[C@@H](Cc2ccccc2)COc2cc(N3CCC[C@@H]3CO)ccc21	/	/	/	16	/	/	/
CS(=O)(=O)NCc1nnc(SCc2ccccc2C(F)(F)F)o1	-4	-12	-6	6	-8	/	/
COc1ccccc1C(=O)NC(=S)N1CCCc2ccccc21	18*	-3	6	-116	-6	20*	13*
CCOc1ccc(CCNC(=O)C2CCN(c3nn4c(=O)cc(C)nc4s3)CC2)cc1	18*	10	3	14	11	-9	-12
O=C(/C=C/c1cnc2ccccc2n1)NC12CC3CC(CC(C3)C1)C2	28*	-5	-4	8	-13	44*	32*
Cc1ccc(S(=O)(=O)N(C)c2c(C)ccc(S(=O)(=O)Nc3ccncc3)c2C)cc1	1	-5	-1	9	-22	/	/
CCN(CC)c1ccc(/C=c2/sc3nnc(-c4ccccc4C)n3c2=O)cc1	3	-2	9	36	-1	/	/
Cc1nnc(SCC(=O)NC2CCCCC2)n1C1CCCCC1	1	2	3	14	2	/	/
CCOc1ccc(N)c(SSc2cc(OCC)ccc2N)c1	30*	0	3	-31	6	41*	9.6*
CCc1nc2ccc(C(=O)N(CC)CCN(C)C)cn2c1N(C)Cc1ccc(OC)cc1	/	/	/	2	/	/	/
COc1ccc(Br)cc1C(=O)Nc1ccccc1N1CCN(C(=O)c2ccccc2)CC1	0	-5	10	5	13	/	/
SMILES	HSP90 inh	SENP8 block-1	SENP7 inh	SENP8 block-2	SENP6 block	HSP90 inh confirm	FLuc counter
O=C(Nc1ccccc1C(F)(F)F)c1cc(-c2ccccc2O)on1	21*	2	2	6	-6	2	-9
O=C(O)c1ccc(NC(=O)C(c2ccccc2)c2ccccc2)cc1	3	-4	-3	3	-2	/	/
O=C(Cn1cc(C(=O)c2ccco2)c2ccccc21)NCc1ccco1	-1	0	2	-74	-5	/	/
CCOc1ncccc1C(=O)N=C1SCCN1C(=O)c1cccnc1OCC	2	6	3	8	0	/	/
COc1cc(/C=N/Nc2ccc(Cl)c(C(=O)O)c2)ccc1OC(=O)c1cccs1	21*	15	-8	-31	31	61*	-24
COC(=O)c1sc(NC(=O)CSc2nnnn2-c2cccc(OC)c2)nc1C	20*	3	3	20	0	1	-7
Cc1c(/C(O)=C2/C(=O)C(=O)N(CCN3CCOCC3)C2c2ccccn2)cnn1-c1ccccc1 (stereo unspecified)	76*	-9	-2	-11	2	22*	36*
COc1ccccc1NC(=O)O/N=C(\N)c1ccccc1	17*	-5	-4	14	-15	-1	-13
Cc1ccc2oc(Nc3nc(-c4ccccc4)cc(=O)[nH]3)nc2c1	2	3	-3	/	5	/	/
COc1ccc(C(=O)Nc2ccc3c(c2)OCCO3)cc1[N+](=O)[O-]	2	-2	8	19	14	/	/
CC(C)(C)C(=O)Nc1ccc2oc(-c3cc(F)c(F)cc3Cl)nc2c1	3	-15	-12	i	-17	/	/
CCCCNc1c(-c2ccc(OC)c(SC3CCCCC3)c2)nc2ccc(C)cn12	/	1	8	i	4	/	/
CC(C)n1c(N2CCN(CC(=O)NCc3cccs3)CC2)nc2ccccc21	-1	0	-9	26	-16	/	/
N#CCC(=O)Nc1ccc(C(=O)OCC(=O)c2ccc3c(c2)OCCO3)cc1	20*	-9	-7	-40	-7	32*	-3
O=C(COc1ccc(Cl)cc1)NCc1nnc(SCC(=O)Nc2ccccc2)o1	37*	-7	-5	27	0	-1	-6
CCN(CC)CCN(C(=O)c1ccc(C(=O)c2ccccc2)cc1)c1nc2cc3c(cc2s1)OCO3	4	1	3	22	-3	/	/
CC(/C=N/NC(=O)c1ccc(Br)cc1)=C\c1ccccc1	3	4	-5	13	-51	/	/
Cc1cc(C(=O)CSc2ncccn2)c(C)n1Cc1ccco1	17*	-4	-3	0	-3	46*	37*
N#CCSc1nnc(-c2sc3ccccc3c2Cl)o1	1	-13	-8	-23	-2	/	/
CC(=O)Nc1cc([N+](=O)[O-])ccc1N1CCOCC1	-2	5	3	16	-5	/	/
COc1ccccc1Nc1nn2c(=O)c3ccc(C(=O)NCc4cccnc4)cc3nc2s1	20*	10	2	-173	-2	38*	-2
CCOC(=O)c1ccc(-c2c(-c3ccc4c(c3)OCO4)noc2C)cc1F	17*	-4	8	3	5	2	-6

Screening results as filed in PubChem BioAssay.
